Experimental findings from PubChem BioAssay are described below.

SMILES strings stand for the structures. The source made the active and inactive calls.

In assay [1] the test system is Plasmodium falciparum Sir2 (PF13_0152, Sir2A). Briefly: pfSir2 binders on small-molecule microarrays, primary screen, biochemical, small-molecule microarray, 635 nm fluorescence (AID 1098).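 Note: score merges spot fluorescence intensity with its signal-to-noise ratio.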 The following applies: small-molecule microarray binding, fluorescence 635 nm; higher = more signal.
Assay [2] can be described thus: small-molecule microarray binders of probe aDKK1, primary screen, biochemical, biotinylated probe, 635/667 nm fluorescence (AID 1099).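 Note: score merges 667nm spot fluorescence with signal to noise across triplicate slides.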 The following applies: higher = more signal.
Assay [3] is described as follows: small-molecule microarray binders of probe aCHRDL2, primary screen, biochemical, biotinylated probe, 635/667 nm fluorescence (AID 1100). The following applies: higher = more signal.
A short description of assay [4]: splicing luciferase reporter signal modulators, primary screen, spliceosome inhibition project, cell-based, HEK293, splice +/- reporter (AID 1101).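 Note: HEK293 cells carrying a splicing-competent luciferase reporter gene; test concentration not given here.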 The settings on record: luminescence, 24 h, higher = more signal, called active from +8 up or from −8 down. In general terms: A reporter such as luciferase makes a cellular process visible.
Assay [5] deals with Fibroblast growth factor 10 (Homo sapiens) (UniProt O15520). Briefly: FGF10 binders on small-molecule microarrays, primary screen, biochemical, small-molecule microarray, 635 nm fluorescence (AID 1102). The settings on record: FGF10 binding, fluorescence 635 nm, higher = more signal.
Assay [6] relates to glycogen synthase kinase-3 (GSK3A per assay name; protocol says GSK3B). Nature of the assay: GSK3 binders on small-molecule microarrays, primary screen, biochemical, small-molecule microarray, 635 nm fluorescence, GSK3A (AID 1103). Note: the record names both GSK3A and GSK3B. The following applies: small-molecule microarray binding, fluorescence 635 nm; higher = more signal.
Assay [7] addresses Epidermal growth factor receptor (Homo sapiens) (UniProt P00533). Briefly: EGFR binders on small-molecule microarrays, primary screen, biochemical, small-molecule microarray, 635 nm fluorescence (AID 1104).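 Note: score merges 667 nm emission intensity with spot signal to noise over triplicate slides.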 The following applies: EGFR binding, higher = more signal.
Assay [8] addresses Follistatin-related protein 3 (Homo sapiens) (UniProt O95633). Briefly: FSTL3 binders on small-molecule microarrays, primary screen, biochemical, small-molecule microarray, 635 nm fluorescence (AID 1105).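 Note: score merges emission near 667 nm and signal to noise per printed spot across three slides.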 The following applies: FSTL3 binding, higher = more signal.
The target in assay [9] is Dickkopf-related protein 1 (Homo sapiens) (UniProt O94907). Briefly: DKK1 binders on small-molecule microarrays, primary screen, biochemical, small-molecule microarray, 635 nm fluorescence scan (AID 1106).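 Note: score merges emission near 667 nm with signal to noise over three replicate slides.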 The following applies: DKK1 binding, higher = more signal.
Assay [10] relates to Inhibin beta A chain (activin A). Nature of the assay: INHBA (activin A) binders on microarrays, primary screen, biochemical, small-molecule microarray, 635 nm fluorescence scan (AID 1107).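 Note: mouse activin A protein probed at 4.33 µg/mL on printed slides; score merges bound-protein fluorescence near 667 nm with spot signal-to-noise.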 The following applies: small-molecule microarray binding, higher = more signal.
In assay [11] the test system is Human papillomavirus type 1a protein E7 (residues 44-93). Briefly: HPV1a E7 fragment binders on microarrays, primary screen, biochemical, small-molecule microarray, residues 44-93, 635 nm fluorescence (AID 1108).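 Note: E7 fragment applied at 1 µg/mL in TBST for 1 h at 4 C; score combines spot fluorescence with its signal to noise ratio.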 The settings on record: small-molecule microarray binding, fluorescence 635 nm; higher = more signal.
A short description of assay [12]: modulators of HCV replicon luciferase signal, primary screen, HCV replication inhibitor project, Huh7 cells, luciferase reporter (AID 1109).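 Note: huh7 hepatoma cells harbouring a luciferase neomycin HCV replicon reporter; luciferase luminescence as measure of HCV replicon replication; test concentration not given here.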 The settings on record: 48 h, higher = more signal. On the technique in general: A replicon is a self-replicating genome or part of one, used to study replication in cells.
Assay [13] deals with Left-right determination factor 2 (Homo sapiens) (UniProt O00292). Briefly: LEFTY2 binders on small-molecule microarrays, primary screen, biochemical, small-molecule microarray, 635 nm fluorescence scan (AID 1110). The settings on record: LEFTY2 binding, higher = more signal.
Assay [14] concerns the target Calmodulin-1 (Homo sapiens) (UniProt P0DP23). Briefly: CALM1 binders on microarrays, EGTA buffer, profiling panel, biochemical, small-molecule microarray, Cy5-labelled CALM1 (AID 1111).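 Note: labelled calmodulin applied in Tris saline Tween buffer holding calcium plus EGTA and DTT.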 The following applies: Cy5-CALM1 binding fluorescence, higher = more signal.
The target is the same in assay [15]. Nature of the assay: calcium-bound CALM1 binders on microarrays, profiling panel, artefact control for SMM control-protein annotation, biochemical, small-molecule microarray, Cy5-labelled CALM1, plus calcium (AID 1112).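 Note: score merges spot fluorescence with signal to noise from triplicate slides.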 The settings on record: Cy5-CALM1 binding fluorescence, higher = more signal.
Assay [16] can be described thus: small-molecule microarray binders of probe aWnt5a, primary screen, biochemical, biotinylated probe, 635/667 nm fluorescence (AID 1113).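 Note: score merges 667 nm fluorescence intensity with signal-to-noise per printed feature.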 The settings on record: higher = more signal.
Assay [17] is described as follows: small-molecule microarray binders of probe aShh, primary screen, biochemical, biotinylated probe, 635/667 nm fluorescence (AID 1114).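 Note: probe is biotin-labelled aShh protein from a stem cell growth factor screen; measures binding of labelled protein to compounds printed on the slide; score merges feature fluorescence at 667 nm with signal-to-noise.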 The settings on record: higher = more signal.
A short description of assay [18]: small-molecule microarray binders of probe aNog, primary screen, biochemical, biotinylated probe, 635/667 nm fluorescence (AID 1115).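 Note: probe is biotinylated aNog protein used at 0.15 µg/mL for 1 h at 4 C; z-score combines 667 nm fluorescence of each spot with its signal to noise.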 The settings on record: higher = more signal.
In assay [19] the target is Torsin-1A-interacting protein 1 (Homo sapiens) (UniProt Q5JTV8). Briefly: LAP1 binders from COS7 cell lysate, primary screen, small-molecule microarray, 635/667 nm fluorescence (AID 1116). The settings on record: COS7-hLAP1 lysate binding, 635 nm fluorescence, higher = more signal.
In assay [20] the target is Alpha-bungarotoxin (Bungarus multicinctus) (UniProt P60615). Briefly: alpha-bungarotoxin binders on microarray, profiling panel, artefact control for SMM control protein annotation, biochemical, small-molecule microarray, Alexa647 label, 635/667 nm fluorescence (AID 1117). The settings on record: alpha-BTX-A647 binding fluorescence, higher = more signal.
Sequence of Alpha-bungarotoxin (Bungarus multicinctus) (P60615 whole entry, looked up): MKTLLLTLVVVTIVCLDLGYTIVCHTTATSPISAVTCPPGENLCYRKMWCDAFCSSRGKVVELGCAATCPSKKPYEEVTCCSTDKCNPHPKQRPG

Sequence of Fibroblast growth factor 10 (Homo sapiens) (O15520 whole entry, looked up): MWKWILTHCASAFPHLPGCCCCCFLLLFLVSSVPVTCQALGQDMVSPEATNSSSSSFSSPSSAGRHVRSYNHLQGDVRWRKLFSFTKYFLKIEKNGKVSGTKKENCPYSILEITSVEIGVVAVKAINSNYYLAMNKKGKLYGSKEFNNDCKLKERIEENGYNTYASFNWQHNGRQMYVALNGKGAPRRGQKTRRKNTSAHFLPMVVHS
Sequence of Dickkopf-related protein 1 (Homo sapiens) (O94907 whole entry, looked up): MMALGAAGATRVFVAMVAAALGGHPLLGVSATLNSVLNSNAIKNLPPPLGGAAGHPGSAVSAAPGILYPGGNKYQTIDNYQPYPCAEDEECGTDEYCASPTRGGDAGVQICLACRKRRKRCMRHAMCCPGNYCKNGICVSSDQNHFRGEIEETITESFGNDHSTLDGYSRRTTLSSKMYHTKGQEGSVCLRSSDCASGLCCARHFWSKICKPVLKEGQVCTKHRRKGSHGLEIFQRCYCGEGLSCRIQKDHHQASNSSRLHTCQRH
Sequence of Epidermal growth factor receptor (Homo sapiens) (P00533 whole entry, looked up): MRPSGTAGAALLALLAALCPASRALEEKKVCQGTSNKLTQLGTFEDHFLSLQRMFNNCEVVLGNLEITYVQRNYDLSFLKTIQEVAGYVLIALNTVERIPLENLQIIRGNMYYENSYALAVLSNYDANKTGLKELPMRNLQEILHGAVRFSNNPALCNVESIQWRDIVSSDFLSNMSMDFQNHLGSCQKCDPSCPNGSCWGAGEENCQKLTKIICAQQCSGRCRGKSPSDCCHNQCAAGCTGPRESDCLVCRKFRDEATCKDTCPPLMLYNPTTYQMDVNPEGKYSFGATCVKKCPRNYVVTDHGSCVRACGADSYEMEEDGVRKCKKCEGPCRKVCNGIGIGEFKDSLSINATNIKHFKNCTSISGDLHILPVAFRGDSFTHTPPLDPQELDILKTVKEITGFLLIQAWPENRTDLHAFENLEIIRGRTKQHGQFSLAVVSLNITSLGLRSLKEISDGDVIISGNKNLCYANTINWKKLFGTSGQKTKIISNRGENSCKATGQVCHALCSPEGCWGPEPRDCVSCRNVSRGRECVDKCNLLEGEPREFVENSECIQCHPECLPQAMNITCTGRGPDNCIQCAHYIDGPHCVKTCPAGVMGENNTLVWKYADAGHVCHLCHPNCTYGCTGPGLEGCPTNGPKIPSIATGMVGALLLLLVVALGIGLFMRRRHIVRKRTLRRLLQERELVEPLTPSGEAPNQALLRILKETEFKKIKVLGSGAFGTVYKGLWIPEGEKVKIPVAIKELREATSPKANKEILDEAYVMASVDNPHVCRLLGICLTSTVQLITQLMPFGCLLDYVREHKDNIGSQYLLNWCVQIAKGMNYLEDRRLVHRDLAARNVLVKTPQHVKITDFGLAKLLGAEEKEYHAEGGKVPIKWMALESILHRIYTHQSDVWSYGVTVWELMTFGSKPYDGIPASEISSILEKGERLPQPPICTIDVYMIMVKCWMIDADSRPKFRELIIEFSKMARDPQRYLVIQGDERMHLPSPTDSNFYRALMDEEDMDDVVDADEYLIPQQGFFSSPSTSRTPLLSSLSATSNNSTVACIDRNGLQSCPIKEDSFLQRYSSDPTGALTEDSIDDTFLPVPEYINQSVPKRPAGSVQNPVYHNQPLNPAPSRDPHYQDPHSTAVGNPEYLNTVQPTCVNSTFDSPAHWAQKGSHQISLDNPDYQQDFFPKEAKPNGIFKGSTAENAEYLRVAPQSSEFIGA
Sequence of Torsin-1A-interacting protein 1 (Homo sapiens) (Q5JTV8 whole entry, looked up): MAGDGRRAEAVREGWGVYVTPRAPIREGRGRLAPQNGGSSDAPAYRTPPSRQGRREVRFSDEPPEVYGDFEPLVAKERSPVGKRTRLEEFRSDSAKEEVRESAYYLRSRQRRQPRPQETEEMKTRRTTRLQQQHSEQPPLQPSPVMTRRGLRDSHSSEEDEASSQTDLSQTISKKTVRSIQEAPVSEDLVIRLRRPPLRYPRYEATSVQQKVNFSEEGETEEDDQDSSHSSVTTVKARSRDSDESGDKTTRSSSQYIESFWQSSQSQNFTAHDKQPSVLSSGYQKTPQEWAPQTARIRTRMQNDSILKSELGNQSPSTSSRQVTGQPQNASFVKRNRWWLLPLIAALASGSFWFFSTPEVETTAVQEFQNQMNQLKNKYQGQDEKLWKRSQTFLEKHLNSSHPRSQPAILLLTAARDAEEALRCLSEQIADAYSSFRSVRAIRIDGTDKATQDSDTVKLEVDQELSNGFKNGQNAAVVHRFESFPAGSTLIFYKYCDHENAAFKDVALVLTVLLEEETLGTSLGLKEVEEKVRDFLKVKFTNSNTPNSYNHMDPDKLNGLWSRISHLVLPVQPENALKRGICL
Sequence of Follistatin-related protein 3 (Homo sapiens) (O95633 whole entry, looked up): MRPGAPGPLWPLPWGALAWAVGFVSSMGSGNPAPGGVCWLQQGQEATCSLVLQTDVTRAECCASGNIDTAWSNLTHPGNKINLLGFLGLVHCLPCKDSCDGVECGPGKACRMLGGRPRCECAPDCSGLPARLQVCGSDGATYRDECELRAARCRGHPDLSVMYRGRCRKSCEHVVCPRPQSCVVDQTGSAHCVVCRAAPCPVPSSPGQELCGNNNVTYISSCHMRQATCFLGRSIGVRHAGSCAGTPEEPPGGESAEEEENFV
Sequence of Left-right determination factor 2 (Homo sapiens) (O00292 whole entry, looked up): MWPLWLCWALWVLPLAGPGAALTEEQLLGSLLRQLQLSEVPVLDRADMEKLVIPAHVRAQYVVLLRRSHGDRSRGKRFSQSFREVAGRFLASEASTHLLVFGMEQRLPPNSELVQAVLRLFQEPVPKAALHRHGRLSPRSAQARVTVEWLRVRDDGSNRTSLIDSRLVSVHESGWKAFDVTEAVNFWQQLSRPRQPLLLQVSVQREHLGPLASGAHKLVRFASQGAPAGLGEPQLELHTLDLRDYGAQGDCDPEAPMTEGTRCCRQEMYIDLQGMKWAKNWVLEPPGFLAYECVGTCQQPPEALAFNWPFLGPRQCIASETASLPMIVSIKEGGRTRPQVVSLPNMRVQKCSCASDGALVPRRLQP

For the compound `CCOC(=O)CCN1C(=O)[C@H]2[C@H]3[C@H](O)[C@H](O)CC(=NNC(=O)OCC)[C@H]3CC[C@H]2C1=O`, the composite z-score in assay [1] was 0.533; in assay [2], -0.55; in [3], -0.799; in assay [5], 0.0385; in assay [6], -0.542; in assay [7], 0.459. For the same compound, the composite z-score in [8] is 0.567; in assay [9] it was 0.913; in [10], 1.26; in assay [11] it was -0.0248; in assay [13] it was 0.679; in [14], -0.842. Besides, the composite z-score is -1.67 in [15]; -0.1 in [16]; -0.0626 in assay [17]; 0.121 in [18]; -0.0184 in [19]; -0.798 in assay [20]. Besides, the z-score was -0.24 (inactive) in [4] and -2.37 in assay [12].
Turning to `CC(=O)OC[C@H]1O[C@H](CC=NOCC[C@@H]2C=C[C@H](OC(C)=O)[C@@H](COC(C)=O)O2)C=C[C@@H]1OC(C)=O`, the composite z-score in [1] is 0.892; in assay [2], 0.771; in [3], -0.752; in [5], 1.08; in assay [6], 0.93; in assay [7], 0.914. For the same compound, the composite z-score in assay [8] is 0.716; in [9], 0.864; in [10] it was 0.103; in assay [11], 1.02; in assay [13], 0.888; in assay [14], -0.981. The composite z-score in assay [15] was -0.171; in assay [16], -0.001; in assay [17] it was -0.0904; in [18] it was -0.216; in assay [19], -0.0873; in assay [20], 0.408. Further, the z-score in assay [4] is 0.525 (inactive); in [12], 0.111.
Take `CC(C)=NOC(C)CN1CCCc2nc(C)c(C)cc21` (stereo not given): the composite z-score in assay [1] was 1.19; in assay [2] it was -0.446; in assay [3], -0.696; in assay [5] it was 0.809; in [6], 1.1; in assay [7], 0.697. Further, the composite z-score was 1.16 in [8]; 0.63 in assay [9]; 0.206 in assay [10]; 1.17 in assay [11]; 0.75 in assay [13]; -0.291 in assay [14]. Besides, the composite z-score in assay [15] was -0.869; in assay [16], -0.0718; in assay [17], 0.214; in assay [18], -0.0809; in [19], -0.0182; in assay [20] it was 0.32. In addition, the z-score in assay [4] was 0.484 (inactive); in assay [12], 0.302.
Regarding `O=C1C2=CC[C@H]3C(=O)N(c4ccc(F)cc4F)C(=O)[C@H]3[C@H]2[C@H](O)[C@@H]2O[C@H]12`, the composite z-score in [1] was 0.305; in assay [2], -0.378; in assay [3] it was -0.778; in [5] it was 0.472; in assay [6], 0.578; in assay [7] it was 0.347. For the same compound, the composite z-score in assay [8] was 0.453; in assay [9], 0.658; in [10], -0.172; in assay [11] it was 0.356; in [13], 0.662; in assay [14] it was -0.232. In addition, the composite z-score is -0.773 in [15]; -0.206 in assay [16]; -0.352 in assay [17]; -0.553 in [18]; 0.335 in assay [19]; 0.455 in assay [20]. Further, the z-score in assay [4] is -0.35 (inactive); in assay [12] it was -0.155.
Take `O=C1C=C[C@@H](O)[C@@H]2[C@@H]3C(=O)N(c4cccc(Oc5ccccc5)c4)C(=O)[C@@H]3CC[C@@H]12`: the composite z-score in assay [1] was 0.378; in [2], -0.147; in assay [3], -0.597; in assay [5] it was 0.322; in assay [6], 0.499; in [7], 0.386. The composite z-score in assay [8] was 0.438; in assay [9], 0.503; in assay [10] it was -0.0914; in assay [11] it was 0.242; in assay [13], 0.594; in assay [14], -0.203. The composite z-score in assay [15] is -0.477; in assay [16] it was -0.152; in assay [17] it was -0.0626; in [18] it was -0.381; in [19], 0.503; in [20], 0.0671. Also, the z-score was -0.856 (inactive) in assay [4] and -2.07 in assay [12].
For `CO[C@H]1COC(=O)[C@H](CCSC)NC(=O)CC=C[C@@H](C)[C@H](OC)COC(=O)[C@@H](OCc2ccccc2)C=C[C@@H]1C`, the composite z-score in [1] was 0.988; in assay [2], -0.488; in [3] it was -0.513; in assay [5], 0.605; in [6] it was 0.751; in [7], 0.975. For the same compound, the composite z-score is 0.922 in assay [8]; 1.38 in [9]; 0.824 in assay [10]; 0.176 in assay [11]; 0.753 in assay [13]; -0.841 in assay [14]. Moreover, the composite z-score was -1.69 in [15]; -0.159 in assay [16]; -0.221 in [17]; -0.483 in assay [18]; 0.0829 in assay [19]; -0.531 in [20]. Besides, the z-score in [4] was 0.45 (inactive); in [12], -1.4.
